Shown is part of a subset that was picked to be rich in hits.
NOMO-1 viab – NOMO-1 AML cell viability reduction, primary screen, STK33 inhibitor project, CellTiter-Glo luminescence; NOMO-1 AML viability, 72 h; inhibition, % (concentration not given with the values); 7.5% of 37,000 active; in the data active means inhibition above about 80%; inconclusive means no clear call, values can overlap the other calls
U2OS ROS induce – ROS inducers in U2OS cancer cells, primary screen, cell-based, H2DCF-DA fluorescence; U2OS ROS induction; ROS induction (% of piperlongumine), % at 10 µM; 2% of 46,000 active; AID 624156, 2012; in the data active means ROS induction above about 79%, passing the limit was not always enough; inconclusive means no clear call, values can overlap the other calls;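 further: 0% = DMSO vehicle median and 100% = reference compound median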
Starred values were filed as active, the others as inactive; ? = inconclusive; nt = no result shown.

SMILES	NOMO-1 viab	U2OS ROS induce
C=C(C)[C@@H]1Cc2c(ccc3c2O[C@H]2COc4cc(OC)c(OC)cc4[C@@]2(O)C3=O)O1	117*	33
Cc1[nH]c2ccccc2c1Sc1ccccc1	141*	5
C[C@@H]1CN([C@@H](C)CO)C(=O)c2cc(NC(=O)Cc3cn(C)c4ccccc34)ccc2O[C@@H]1CN(C)Cc1ccc(Cl)c(Cl)c1	92*	27
O=C(CSc1nc2ccccc2nc1N1CCCC1)Nc1ccccc1	43	0
C[C@H](CO)N1C[C@H](C)[C@H](CN(C)S(=O)(=O)c2ccccc2)Oc2ccc(NC(=O)Cc3cn(C)c4ccccc34)cc2C1=O	29	1
C[C@@H]1CN([C@H](C)CO)C(=O)c2cccc(NC(=O)Nc3ccccc3)c2O[C@H]1CN(C)S(=O)(=O)c1cccs1	0	0
Cc1ccc(-c2csc3nnc(SCC(=O)Nc4ccc(Cl)cc4)n23)cc1	17	3
COc1cc(NC(=O)COc2ccccc2Cl)ccc1NC(=O)c1cc2ccccc2o1	104*	12
COc1ccc(S(=O)(=O)Nc2ccc3c(c2)C(=O)N([C@H](C)CO)C[C@@H](C)[C@@H](CN(C)Cc2ccc(C(=O)Nc4ccccc4N)cc2)O3)cc1	108*	19
COc1ccc(-c2noc(CSc3nnc(-c4ccccc4)n3C)n2)cc1	-5	125*
N#CC1CN(CCc2ccccc2)CN(CCc2ccccc2)C1	111*	6
CCOc1ccc2c(c1)C(C)=CC(C)(C)N2	28	-12
COc1ccc(CN(C)C[C@@H]2OCCCC[C@@H](C)Oc3ccc(NC(=O)CCCN(C)C)cc3C(=O)N([C@H](C)CO)C[C@@H]2C)cc1	41	3
C[C@@H]1CN([C@H](C)CO)C(=O)c2cccc(NC(=O)CCCCCC(=O)Nc3ccccc3N)c2O[C@H]1CN(C)Cc1ccc2c(c1)OCO2	122*	106*
C[C@H]1CN([C@@H](C)CO)C(=O)c2cccc(NC(=O)C3CCCCC3)c2O[C@H]1CN(C)Cc1ccc(C(=O)Nc2ccccc2N)cc1	127*	35
CC(=O)[C@@]1(O)CCC2C3CCC4=CC(=O)CC[C@]4(C)C3CC[C@@]21C (stereo partly drawn)	34	155*
COc1ccc(C)cc1NC(=O)CSc1nnc(-c2ccc(Cl)c(Cl)c2)n1C	5	9
CC(=O)c1c(C)oc2ccc(N(C(=O)c3ccncc3)S(=O)(=O)c3ccc(F)cc3)cc12	31	nt
CCOC(=O)CSc1ncnc2c1sc1nc3c(cc12)COC(C)(C)C3	-7	58
CC1(C)Cc2nc3sc4c(SCC(=O)NCc5ccco5)ncnc4c3cc2CO1	127*	7
Cc1cccc(OCC(=O)Nc2cc(-c3nc4cc(Cl)ccc4o3)ccc2C)c1	103*	-16
CCOC(=O)c1ccc(NC(=O)C(Sc2ccccc2)c2ccccc2)cc1 (stereo not drawn)	nt	10
Cc1cc(C)cc(NC(=O)COc2ccc3cc(-c4ccccc4)c(=O)oc3c2)c1	66	21
O=C(CSc1nnc(-c2ccncc2)n1-c1ccccc1)c1ccc(Br)cc1	4	-5
S=C(NC1CCCCC1)C(=S)NC1CCCCC1	34	73
SMILES	NOMO-1 viab	U2OS ROS induce
CCCCC[C@H](CC(=O)NO)C(=O)N[C@H](C(=O)N1CCC[C@H]1CO)C(C)C	107*	-5
COc1ccc(S(=O)(=O)N(C)C[C@H]2Oc3ccc(NC(=O)CCC(F)(F)F)cc3C(=O)N([C@@H](C)CO)C[C@@H]2C)cc1	2	1
O=C(CCCCCCC(=O)Nc1ccccc1O)N/N=C/c1cc(O)ccc1[N+](=O)[O-]	nt	40
N#Cc1c(-c2ccc(Cl)cc2)[nH]c(SCc2ccccc2)nc1=S	11	4
C=CCOC(=O)[C@H]1[C@@H]2C(=O)O[C@@H](c3ccccc3)[C@@H](c3ccccc3)N2[C@@H](c2ccc(OCCOC(=O)[C@@H]3C[C@@H]4C(=O)N[C@@H](CCCCNC(C)=O)C(=O)N4[C@@H]3c3ccc(O)cc3)cc2)[C@]12C(=O)Nc1ccc(I)cc12	nt	-3
CCCCc1ccc(NC(=O)CC)cc1	nt	24
COC(=O)c1ccc(CSc2n[nH]c(-c3ccccc3OC)n2)o1	114*	nt
Cc1ccc(NC(=O)CSc2nc(-c3ccccc3)c(-c3ccccc3)[nH]2)c(C)c1	2	nt
C[C@@H]1CN([C@H](C)CO)C(=O)c2cc(NC(=O)Nc3cccc4ccccc34)ccc2O[C@@H]1CN(C)C(=O)Nc1ccccc1	27	84*
Cc1noc(C)c1NC(=O)Nc1cccc2c1O[C@@H](CN(C)Cc1ccc(Oc3ccccc3)cc1)[C@H](C)CN([C@@H](C)CO)C2=O	67	15
CNC(=O)CN(c1cccc(C)c1C)S(=O)(=O)c1ccccc1	nt	-6
C[C@@H]1CN([C@H](C)CO)C(=O)c2cc(NC(=O)C3CC3)ccc2O[C@@H]1CN(C)Cc1ccc(C(F)(F)F)cc1	-10	-2
C[C@H]1CN([C@@H](C)CO)C(=O)Cc2cc(NC(=O)c3ccncc3)ccc2O[C@H]1CN(C)C	-10	-2
C[C@@H]1CN([C@@H](C)CO)C(=O)c2cccc(NC(=O)c3nc4ccccc4s3)c2O[C@H]1CN(C)C(=O)NC1CCCCC1	17	9
C[C@@H]1CN([C@H](C)CO)C(=O)c2cc(NC(=O)Nc3cccc4ccccc34)ccc2O[C@@H]1CN(C)Cc1ccc(C(F)(F)F)cc1	?	-3
COc1cccc(CNc2nc3ccccc3n2CCN2CCOCC2)c1O	25	1
CCNc1cc(N)[n+](CC)c2n[nH]c(N)c12	106*	-7
Cn1c(SCC(=O)Nc2ccc(Cl)c(Cl)c2)nnc1-c1ccc(Cl)c(Cl)c1	106*	nt
CCN1C(=O)CSc2ccc(C(=O)NCCc3ccc(OC)c(OC)c3)cc21	nt	1
Cc1cc(=O)[nH]c(SCCCOc2ccccc2Cl)n1	24	12
O=C(Nc1ccc(N2CCOCC2)cc1)c1cnc2ccccc2n1	nt	2
C=C(C(=O)O)[C@@H]1CC[C@@]2(C)CC(=O)C=C(C)C2C1 (stereo partly drawn)	14	0
CC(=O)Nc1ccc(S(=O)(=O)Nc2ccc(Oc3cccnc3)cc2)cc1	58	10
O=C1O[C@@H](c2ccccc2)[C@@H](c2ccccc2)N2[C@@H](c3ccc(O)cc3)[C@]3(C(=O)Nc4ccccc43)[C@@H](C(=O)N3CCCCCCC3)[C@H]12	nt	5
COC(=O)COc1ccc(C2NC(=S)NC(C)=C2C(=O)OC)cc1 (stereo not drawn)	89*	nt
C[C@H](CO)N1C[C@H](C)[C@H](CN(C)S(=O)(=O)c2ccc(F)cc2)Oc2ncc(-c3cccc(C(F)(F)F)c3)cc2C1=O	nt	116*
CC(C)=C1N=C(c2ccccc2)OC1=O	nt	-6

Source: PubChem
